According to PubChem BioAssay (NCI):
Compounds without any hit were thinned out: in the full panel of roughly 83,000, 20% have a hit.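 Percent growth is the endpoint: 0 to 100 indicates growth inhibition (40 means 60% inhibition), 0 means no net growth, and negative values indicate cell death.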 Activity calls are given as the source filed them.

Each compound was assayed on NCI-H23 lung (assay: NCI-60 one-dose screen, 48 h (100 = growth as untreated, 0 = no growth, -100 = all killed)). Settings: 10 µM.
Procedure: Growth inhibition of the NCI-H23 human Non-Small Cell Lung tumor cell line is measured as a screen for anti-cancer activity. Cells are grown in 96 well plates and exposed to the test compound for 48 hours. Compounds are tested at a single concentration, which is 10^-5 M for most compounds. The reported endpoint is percent growth (GI% or GIPRCNT), where numbers from 0 - 100% represent growth inhibition, and numbers from -100% - 0 represent cell death. For example, a value of 40 represents 60% growth inhibition. A value of 0 means no net growth occurred over the course of the experiment. A value of -40 indicates 40% of cells at the beginning of the experiment died by the end of the experiment. A value of -100 means all cells are dead at the end of the experiment.
NCI-60 Human Tumor Cell Lines Screen was performed using the standard one-dose NCI protocol, which is described in more detail at https://dtp.cancer.gov/discovery_development/nci-60/default.htm.
Compounds with GIPRCNT values below 10 were considered active. Activity score was based on GIPRCNT using the following formula: […]
Score is 0 for GIPRCNT values of 100 or above, 50 for GIPRCNT values of 0, and 100 for GIPRCNT values of -100.
With `COc1ccc(-c2ccc(/C=N/NC(=O)c3[nH]c4ccc(Br)cc4c3-c3ccccc3)s2)cc1` the growth was 68.8% (inactive). With `O=C(Nc1ccc(I)cc1F)c1cc(-c2ccc(F)cc2F)ccc1O` the growth was -22% (active). With `O=S(=O)(c1ccc(Cl)cc1)c1nc(-c2ccccc2)oc1S(=O)(=O)c1ccc(Cl)cc1` the growth was 78.9% (inactive). `O=C(Cc1ccc2c(c1)CN(C1CCC(=O)NC1=O)C2=O)NCCc1ccccc1` (stereo not given) was tested, and the growth was 72.8% (inactive). For `C=CC(=O)Nc1nc(-c2cccc(NS(=O)(=O)c3cccc4c(N(C)C)cccc34)c2)cs1`, the growth was -3.14% (active). With `COc1ccc(/C=C/C(=O)c2ccc(NC(=O)CN3C(=O)NC(C)(c4ccccc4)C3=O)cc2)cc1` (stereo not given) the growth was 83.8% (inactive). `CC(C)NC(=O)c1cc(-c2ccc(NC(=O)Nc3ccc(N4CCN(C)CC4)c(C(F)(F)F)c3)cc2)nc2cccnc12` was tested, and the growth was -84.6% (active). In the case of `COc1ccc2[nH]c(O)c(N=NC(=O)COc3ccc(NC(=O)Nc4ccc(Cl)c(Cl)c4)cc3)c2c1`, the growth was -80.4% (active). For `O=C(c1ccc(O)cc1)C1[C@H](c2ccc(Br)cc2)[C@@H](c2ccccc2)NC12C(=O)Nc1ccc(Br)cc12` (stereo not given in full), the growth was -54.4% (active). For `O=C(CNc1nc(-c2ccccc2)cs1)Nc1ccc(Cl)cc1`, the growth was -93.8% (active). With `O=C(CSc1nnc(-c2c[nH]c3ccccc23)n1-c1ccccc1)c1ccc(Br)cc1` the growth was 54% (inactive). In the case of `CCOc1ccc2ncc(C#Cc3cncc(C(=O)Nc4ccc(CN5CCN(C)CC5)c(C(F)(F)F)c4)c3)n2n1`, the growth was -70% (active). With `N#Cc1c(NC(=O)c2ccc(C(F)(F)F)c(Cl)c2)sc2c1CCC(=O)C2` the growth was -60.9% (active). In the case of `NS(=O)(=O)c1ccc(NC(=O)CSc2ccc(-c3ccc(Cl)cc3)nn2)c(Br)c1`, the growth was 61.1% (inactive). For `COc1ccc(C(=O)Nc2sc3c(c2C#N)CCC(=O)C3)cc1C(F)(F)F`, the growth was -13.7% (active). `CC1(C)CC[C@]2(C(=O)NCCCNCCCCNCCCN)CC[C@]3(C)C(=CC[C@@H]4[C@@]5(C)Cc6c([nH]c7ccccc67)C(C)(C)[C@@H]5CC[C@]43C)[C@H]2C1` was tested, and the growth was 83.7% (inactive). With `COc1ccc(CN2[C@H](C(=O)NCCCCCCC(=O)NO)Cc3c([nH]c4ccccc34)[C@H]2C2CC2)cc1` the growth was -17.5% (active). For `CC(=O)Oc1ccccc1C(=O)Oc1ccc(C(=O)/C=C/c2ccncc2)cc1`, the growth was 36.9% (inactive). In the case of `O=c1nc(-c2ccccc2)cc(-c2cc3ccccc3nc2Cl)[nH]1`, the growth was 33.6% (inactive). In the case of `O=C1Nc2cc(-c3ccc(NC(=O)c4cccc([N+](=O)[O-])c4)cc3)ccc2/C1=C/c1ccc[nH]1`, the growth was 71.6% (inactive). `C/C(=N\N=C\c1ccc(Cl)c([N+](=O)[O-])c1)c1ccc2c(c1)Nc1ccccc1S2` was tested, and the growth was 18.2% (inactive). `Clc1ccc2c(N/N=C/c3c[nH]c4ccc(Br)cc34)ccnc2c1` was tested, and the growth was -85.4% (active). In the case of `COC[C@@H](CC(C)C)N=C1NC(=O)/C(=C/c2ccc3ncsc3c2)N1`, the growth was -10.5% (active). With `O=c1[nH][nH]c(Nc2ccccc2)c1N=Nc1ccc(F)cc1` the growth was 102% (inactive). For `CN(C(=O)c1ccc(C(C)(C)C)cc1)c1sc2c(c1C#N)CCC(=O)C2`, the growth was -29.1% (active). `CC(C)(C)c1ccc(NCc2cn(-c3ccc(C(=O)O)cc3)nc2-c2ccc(C#N)cc2)cc1` was tested, and the growth was 8.82% (active). For `Cc1ccn2c(C(=O)c3ccccc3)cc(-c3cc(-c4ccc(N(C)C)cc4)c(C#N)c(N)n3)c2c1`, the growth was 46.1% (inactive). `CCOC(=O)C1=C(N)N(c2ccccc2)C2=C(C(=O)CC(C)(C)C2)C1c1ccccc1OC` (stereo not given) was tested, and the growth was 98.3% (inactive). In the case of `COc1ccc(C(C)=C(c2ccc(OCCCN(C)C)cc2)c2ccc(OCCCN(C)C)cc2)cc1`, the growth was -95.6% (active). `COc1ccc2[nH]c(O)c(N=NC(=O)c3cc(-c4ccc(C)cc4)nc4ccccc34)c2c1` was tested, and the growth was 86% (inactive). With `O=C(CNc1nc(-c2ccccc2)cs1)Nc1ccc(Cl)cc1[N+](=O)[O-]` the growth was -57.3% (active). For `O=c1[nH]n(C(=S)N/N=C/c2ccc(F)cc2)c(=O)c2ccccc12`, the growth was 75.3% (inactive). In the case of `COc1cc2oc(-c3cccc(C(=O)Nc4ccc(Cl)cc4)c3)cc(=O)c2c(OCCNC(=O)CNC(=O)OC(C)(C)C)c1OC`, the growth was 63.8% (inactive). For `O=C(CSc1nnc(-c2ccc3nc(-c4ccc(Cl)cc4)[nH]c3c2)o1)Nc1ccc(Cl)cc1`, the growth was -73.9% (active). For `CCCCSc1nc(Nc2ccc(/C(C)=N/NC(N)=S)cc2)c(C#N)c(-c2ccc(F)cc2)n1`, the growth was 21% (inactive). With `CO[C@@H]1CSS[C@H]1Cn1nc(-c2ccc(Oc3ccccc3)cc2)c2c(N)ncnc21` the growth was 63.5% (inactive). In the case of `COc1ccc(C=CC(=O)c2ccc(-n3c(C)nc4c(cnn4-c4ccccc4)c3=O)cc2)cc1`, the growth was 72.4% (inactive). With `CN1CCN(c2ccc(C(=O)/C=C/c3ccc(C#N)cc3)cc2)CC1` the growth was 76.5% (inactive). With `Cc1noc2c(Cc3ccccc3)nn(CC(=O)N/N=C/c3ccc(Cl)cc3)c(=O)c12` the growth was 79.1% (inactive). With `CC(=O)OC[C@@]1(C)C2CC[C@]3(C)C(CC=C4C5CC(C)(C)CC[C@]5(C(=O)Nc5ccccc5)CC[C@]43C)[C@@]2(C)C[C@@H](OC(C)=O)[C@@H]1OC(C)=O` (stereo not given in full) the growth was 40.2% (inactive).
